Test [1] addresses Tyrosine-protein kinase SYK (Homo sapiens) (UniProt P43405). The conditions noted are these: at 10 µM.
Test [2] concerns the target T1, Mitogen-activated protein kinase kinase kinase 7 (Homo sapiens) (UniProt O43318).
T1 sequence (whole entry): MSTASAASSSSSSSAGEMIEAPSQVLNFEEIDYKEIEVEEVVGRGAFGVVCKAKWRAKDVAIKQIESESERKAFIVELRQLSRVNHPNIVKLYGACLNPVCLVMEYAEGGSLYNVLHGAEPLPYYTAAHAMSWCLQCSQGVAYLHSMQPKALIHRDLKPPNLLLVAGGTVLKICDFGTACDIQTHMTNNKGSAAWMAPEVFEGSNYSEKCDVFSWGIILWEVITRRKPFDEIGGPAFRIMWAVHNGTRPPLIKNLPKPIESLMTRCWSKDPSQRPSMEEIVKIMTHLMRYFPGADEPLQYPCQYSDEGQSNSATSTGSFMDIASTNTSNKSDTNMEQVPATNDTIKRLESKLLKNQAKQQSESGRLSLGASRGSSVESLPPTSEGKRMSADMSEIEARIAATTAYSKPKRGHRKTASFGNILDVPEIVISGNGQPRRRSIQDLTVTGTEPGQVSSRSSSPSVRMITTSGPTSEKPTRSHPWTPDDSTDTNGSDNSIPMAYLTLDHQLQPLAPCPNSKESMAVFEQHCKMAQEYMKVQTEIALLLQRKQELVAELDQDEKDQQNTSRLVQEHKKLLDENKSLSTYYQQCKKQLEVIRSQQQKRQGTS
The note with it: at 1 µM.

Test [3] concerns the target T1, Mitogen-activated protein kinase kinase kinase 7 (Homo sapiens). The note with it: at 10 µM.
Test [4] addresses T2, Serine/threonine-protein kinase TAO1 (Homo sapiens) (UniProt Q7L7X3).
T2 sequence (whole entry): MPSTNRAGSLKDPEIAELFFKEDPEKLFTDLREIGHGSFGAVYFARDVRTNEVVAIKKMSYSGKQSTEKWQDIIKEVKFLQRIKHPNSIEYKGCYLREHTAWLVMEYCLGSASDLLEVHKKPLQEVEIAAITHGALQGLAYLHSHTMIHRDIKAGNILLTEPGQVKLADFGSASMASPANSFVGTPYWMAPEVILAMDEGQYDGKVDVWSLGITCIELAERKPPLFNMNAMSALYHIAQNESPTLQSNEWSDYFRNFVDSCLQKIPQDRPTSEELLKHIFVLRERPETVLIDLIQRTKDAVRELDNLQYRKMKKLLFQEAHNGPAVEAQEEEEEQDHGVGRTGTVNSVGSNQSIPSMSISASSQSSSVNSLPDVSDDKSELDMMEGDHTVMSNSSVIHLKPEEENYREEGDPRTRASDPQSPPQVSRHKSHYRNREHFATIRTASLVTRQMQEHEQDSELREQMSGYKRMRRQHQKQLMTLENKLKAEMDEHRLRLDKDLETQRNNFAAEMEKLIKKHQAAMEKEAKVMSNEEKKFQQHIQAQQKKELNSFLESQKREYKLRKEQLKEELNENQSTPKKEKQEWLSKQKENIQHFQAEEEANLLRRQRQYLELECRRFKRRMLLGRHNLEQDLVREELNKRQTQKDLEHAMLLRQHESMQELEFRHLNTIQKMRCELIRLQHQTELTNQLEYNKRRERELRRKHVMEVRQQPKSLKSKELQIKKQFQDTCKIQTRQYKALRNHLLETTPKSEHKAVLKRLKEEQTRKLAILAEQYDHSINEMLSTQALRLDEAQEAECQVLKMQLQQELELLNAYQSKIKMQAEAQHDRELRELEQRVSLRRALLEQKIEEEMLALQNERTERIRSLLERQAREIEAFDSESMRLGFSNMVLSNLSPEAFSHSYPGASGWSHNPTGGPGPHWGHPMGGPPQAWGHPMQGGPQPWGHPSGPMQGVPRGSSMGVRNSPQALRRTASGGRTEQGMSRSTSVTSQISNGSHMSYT
The note with it: at 1 µM.

Test [5] has as its target T2, Serine/threonine-protein kinase TAO1 (Homo sapiens). The note with it: at 10 µM.
Test [6] has as its target T3, Serine/threonine-protein kinase TAO2 (Homo sapiens) (UniProt Q9UL54).
T3 sequence (whole entry): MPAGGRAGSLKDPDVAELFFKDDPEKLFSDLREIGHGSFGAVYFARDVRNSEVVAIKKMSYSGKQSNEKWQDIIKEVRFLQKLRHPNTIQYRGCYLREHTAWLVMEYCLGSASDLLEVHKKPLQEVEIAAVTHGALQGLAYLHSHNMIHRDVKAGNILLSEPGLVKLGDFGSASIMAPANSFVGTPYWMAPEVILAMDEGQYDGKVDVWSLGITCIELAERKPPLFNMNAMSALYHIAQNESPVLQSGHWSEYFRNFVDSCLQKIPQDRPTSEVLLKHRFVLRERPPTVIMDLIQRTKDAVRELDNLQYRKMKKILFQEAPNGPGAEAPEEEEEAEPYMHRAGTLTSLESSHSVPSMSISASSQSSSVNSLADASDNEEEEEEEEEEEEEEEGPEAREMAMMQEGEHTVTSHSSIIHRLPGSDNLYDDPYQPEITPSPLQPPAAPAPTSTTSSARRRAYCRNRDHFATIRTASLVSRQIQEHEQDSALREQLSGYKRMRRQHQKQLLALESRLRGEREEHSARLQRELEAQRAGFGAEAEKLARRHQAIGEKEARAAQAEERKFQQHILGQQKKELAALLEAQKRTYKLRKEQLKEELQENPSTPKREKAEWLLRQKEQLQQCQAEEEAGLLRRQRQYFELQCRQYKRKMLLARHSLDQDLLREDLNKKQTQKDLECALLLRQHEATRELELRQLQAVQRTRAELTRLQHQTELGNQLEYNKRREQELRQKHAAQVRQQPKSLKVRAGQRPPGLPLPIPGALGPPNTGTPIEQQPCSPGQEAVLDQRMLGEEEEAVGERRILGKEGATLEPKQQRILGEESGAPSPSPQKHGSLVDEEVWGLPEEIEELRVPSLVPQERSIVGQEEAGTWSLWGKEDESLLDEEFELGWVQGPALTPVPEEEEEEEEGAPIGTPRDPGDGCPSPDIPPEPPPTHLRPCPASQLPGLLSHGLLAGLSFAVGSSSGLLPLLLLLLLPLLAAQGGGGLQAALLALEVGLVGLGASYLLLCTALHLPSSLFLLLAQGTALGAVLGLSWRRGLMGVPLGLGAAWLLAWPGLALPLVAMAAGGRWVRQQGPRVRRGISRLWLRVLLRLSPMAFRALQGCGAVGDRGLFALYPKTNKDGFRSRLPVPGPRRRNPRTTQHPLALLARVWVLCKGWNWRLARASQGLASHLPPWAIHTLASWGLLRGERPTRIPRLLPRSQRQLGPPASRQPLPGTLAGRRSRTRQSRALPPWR
The conditions noted are these: at 1 µM.

The target of test [7] is T3, Serine/threonine-protein kinase TAO2 (Homo sapiens). The conditions noted are these: at 10 µM.
Test [8] deals with T4, Serine/threonine-protein kinase TAO3 (Homo sapiens) (UniProt Q9H2K8).
T4 sequence (whole entry): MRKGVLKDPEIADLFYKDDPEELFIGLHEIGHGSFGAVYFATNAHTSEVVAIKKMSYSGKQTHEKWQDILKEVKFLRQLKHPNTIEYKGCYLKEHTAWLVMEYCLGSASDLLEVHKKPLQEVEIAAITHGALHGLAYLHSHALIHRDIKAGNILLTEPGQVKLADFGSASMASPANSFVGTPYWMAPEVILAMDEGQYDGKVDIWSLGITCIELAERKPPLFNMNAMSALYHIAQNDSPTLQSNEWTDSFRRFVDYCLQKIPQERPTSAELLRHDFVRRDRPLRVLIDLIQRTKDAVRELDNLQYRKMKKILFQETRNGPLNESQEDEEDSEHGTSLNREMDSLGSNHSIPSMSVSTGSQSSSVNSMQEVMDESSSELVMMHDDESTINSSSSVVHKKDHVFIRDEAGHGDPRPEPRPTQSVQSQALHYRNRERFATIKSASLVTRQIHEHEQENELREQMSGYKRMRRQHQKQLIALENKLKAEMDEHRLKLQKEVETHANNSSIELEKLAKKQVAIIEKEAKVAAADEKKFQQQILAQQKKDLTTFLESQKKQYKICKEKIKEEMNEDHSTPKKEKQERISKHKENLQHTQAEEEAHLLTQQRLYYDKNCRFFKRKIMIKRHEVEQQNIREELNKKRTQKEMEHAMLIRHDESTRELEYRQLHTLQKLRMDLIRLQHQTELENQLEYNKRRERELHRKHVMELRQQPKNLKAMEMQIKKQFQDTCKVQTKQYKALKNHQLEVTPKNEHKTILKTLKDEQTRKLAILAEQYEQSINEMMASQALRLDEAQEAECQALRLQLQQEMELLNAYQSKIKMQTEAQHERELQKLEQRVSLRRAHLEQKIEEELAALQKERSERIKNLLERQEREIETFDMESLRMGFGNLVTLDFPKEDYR
The note with it: at 1 µM.

For test [9], the target named is T4, Serine/threonine-protein kinase TAO3 (Homo sapiens). The note with it: at 10 µM.
The target in test [10] is T5, Serine/threonine-protein kinase TBK1 (Homo sapiens) (UniProt Q9UHD2).
T5 sequence (whole entry): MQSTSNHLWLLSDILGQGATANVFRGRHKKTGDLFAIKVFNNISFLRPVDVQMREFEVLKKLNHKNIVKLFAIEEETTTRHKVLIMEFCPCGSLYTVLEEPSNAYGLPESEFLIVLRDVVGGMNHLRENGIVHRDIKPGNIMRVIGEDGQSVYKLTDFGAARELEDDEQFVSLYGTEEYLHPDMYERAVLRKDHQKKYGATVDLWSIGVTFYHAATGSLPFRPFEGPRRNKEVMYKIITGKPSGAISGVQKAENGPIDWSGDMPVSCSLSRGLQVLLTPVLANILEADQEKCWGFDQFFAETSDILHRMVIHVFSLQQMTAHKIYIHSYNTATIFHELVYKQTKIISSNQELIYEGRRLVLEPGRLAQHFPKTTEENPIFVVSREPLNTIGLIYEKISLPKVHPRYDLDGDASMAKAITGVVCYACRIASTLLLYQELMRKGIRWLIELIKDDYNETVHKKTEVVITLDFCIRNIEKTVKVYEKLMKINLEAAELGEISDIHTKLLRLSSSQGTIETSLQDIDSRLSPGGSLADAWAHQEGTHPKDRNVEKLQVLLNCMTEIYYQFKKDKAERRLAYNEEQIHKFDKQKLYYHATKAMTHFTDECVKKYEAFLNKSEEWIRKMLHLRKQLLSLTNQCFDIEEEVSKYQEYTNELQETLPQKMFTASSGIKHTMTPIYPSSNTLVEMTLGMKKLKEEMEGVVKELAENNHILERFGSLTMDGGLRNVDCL
The conditions noted are these: at 1 µM.

The target of test [11] is T5, Serine/threonine-protein kinase TBK1 (Homo sapiens). The conditions noted are these: at 10 µM.
For test [12], the target named is T6, TGF-beta receptor type-1 (Homo sapiens) (UniProt P36897).
T6 sequence (whole entry): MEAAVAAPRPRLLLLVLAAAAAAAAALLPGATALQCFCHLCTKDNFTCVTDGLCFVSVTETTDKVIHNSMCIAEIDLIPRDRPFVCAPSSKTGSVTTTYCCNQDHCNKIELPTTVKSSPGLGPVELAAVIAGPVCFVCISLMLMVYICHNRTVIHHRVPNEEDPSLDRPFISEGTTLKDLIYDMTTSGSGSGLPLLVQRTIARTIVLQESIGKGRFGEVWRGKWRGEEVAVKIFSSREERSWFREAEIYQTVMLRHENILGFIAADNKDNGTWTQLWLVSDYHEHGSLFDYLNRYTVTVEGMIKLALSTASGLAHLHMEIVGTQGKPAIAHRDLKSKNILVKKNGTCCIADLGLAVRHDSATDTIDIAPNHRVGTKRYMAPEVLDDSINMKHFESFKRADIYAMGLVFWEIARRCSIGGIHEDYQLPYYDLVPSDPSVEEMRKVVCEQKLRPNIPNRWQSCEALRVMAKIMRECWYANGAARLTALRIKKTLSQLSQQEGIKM
The note with it: at 1 µM.

The target in test [13] is T6, TGF-beta receptor type-1 (Homo sapiens). The note with it: at 10 µM.
Test [14] deals with Insulin-like growth factor 1 receptor (Homo sapiens) (UniProt P08069). The conditions noted are these: at 1 µM.
Chain of Insulin-like growth factor 1 receptor (Homo sapiens) (P08069 31-736 limits assumed): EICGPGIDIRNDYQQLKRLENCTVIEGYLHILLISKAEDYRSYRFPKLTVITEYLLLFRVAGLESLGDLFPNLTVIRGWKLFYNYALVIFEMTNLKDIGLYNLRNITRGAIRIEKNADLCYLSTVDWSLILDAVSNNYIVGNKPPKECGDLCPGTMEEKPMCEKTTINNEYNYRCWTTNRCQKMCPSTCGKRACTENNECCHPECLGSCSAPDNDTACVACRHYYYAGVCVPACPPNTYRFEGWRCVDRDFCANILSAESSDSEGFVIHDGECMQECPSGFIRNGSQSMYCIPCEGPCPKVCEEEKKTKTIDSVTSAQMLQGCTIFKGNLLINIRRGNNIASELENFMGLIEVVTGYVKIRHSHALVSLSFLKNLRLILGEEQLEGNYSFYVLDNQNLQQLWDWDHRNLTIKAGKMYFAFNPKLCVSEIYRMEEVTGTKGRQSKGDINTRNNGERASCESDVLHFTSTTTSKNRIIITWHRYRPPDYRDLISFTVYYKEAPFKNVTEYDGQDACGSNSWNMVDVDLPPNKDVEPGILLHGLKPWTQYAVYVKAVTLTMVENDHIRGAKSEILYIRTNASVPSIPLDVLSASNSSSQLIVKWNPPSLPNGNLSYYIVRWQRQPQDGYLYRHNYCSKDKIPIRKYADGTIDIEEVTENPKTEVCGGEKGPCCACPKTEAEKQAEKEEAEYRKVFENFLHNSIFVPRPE
Chain of Insulin-like growth factor 1 receptor (Homo sapiens) (P08069 741-1367 limits assumed): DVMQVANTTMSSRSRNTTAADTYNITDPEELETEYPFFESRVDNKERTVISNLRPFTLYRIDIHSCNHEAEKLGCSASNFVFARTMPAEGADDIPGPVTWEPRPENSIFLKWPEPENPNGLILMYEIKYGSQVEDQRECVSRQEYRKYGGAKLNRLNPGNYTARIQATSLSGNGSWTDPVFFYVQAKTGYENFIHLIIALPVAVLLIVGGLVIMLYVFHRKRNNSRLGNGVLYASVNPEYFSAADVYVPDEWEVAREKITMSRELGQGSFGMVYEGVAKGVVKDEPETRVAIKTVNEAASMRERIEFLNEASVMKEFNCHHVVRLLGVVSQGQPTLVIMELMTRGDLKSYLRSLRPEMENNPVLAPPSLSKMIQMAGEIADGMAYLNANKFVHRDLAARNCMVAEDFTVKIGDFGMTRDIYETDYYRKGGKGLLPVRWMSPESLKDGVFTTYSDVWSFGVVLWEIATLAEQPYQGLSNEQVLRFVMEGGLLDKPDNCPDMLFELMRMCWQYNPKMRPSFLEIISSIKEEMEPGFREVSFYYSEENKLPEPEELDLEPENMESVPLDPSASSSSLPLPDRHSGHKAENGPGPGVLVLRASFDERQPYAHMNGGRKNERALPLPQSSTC
Test [15] shares this target. The conditions noted are these: at 10 µM.
Test [16] concerns the target T7, Inhibitor of nuclear factor kappa-B kinase subunit beta (Homo sapiens) (UniProt O14920).
T7 sequence (whole entry): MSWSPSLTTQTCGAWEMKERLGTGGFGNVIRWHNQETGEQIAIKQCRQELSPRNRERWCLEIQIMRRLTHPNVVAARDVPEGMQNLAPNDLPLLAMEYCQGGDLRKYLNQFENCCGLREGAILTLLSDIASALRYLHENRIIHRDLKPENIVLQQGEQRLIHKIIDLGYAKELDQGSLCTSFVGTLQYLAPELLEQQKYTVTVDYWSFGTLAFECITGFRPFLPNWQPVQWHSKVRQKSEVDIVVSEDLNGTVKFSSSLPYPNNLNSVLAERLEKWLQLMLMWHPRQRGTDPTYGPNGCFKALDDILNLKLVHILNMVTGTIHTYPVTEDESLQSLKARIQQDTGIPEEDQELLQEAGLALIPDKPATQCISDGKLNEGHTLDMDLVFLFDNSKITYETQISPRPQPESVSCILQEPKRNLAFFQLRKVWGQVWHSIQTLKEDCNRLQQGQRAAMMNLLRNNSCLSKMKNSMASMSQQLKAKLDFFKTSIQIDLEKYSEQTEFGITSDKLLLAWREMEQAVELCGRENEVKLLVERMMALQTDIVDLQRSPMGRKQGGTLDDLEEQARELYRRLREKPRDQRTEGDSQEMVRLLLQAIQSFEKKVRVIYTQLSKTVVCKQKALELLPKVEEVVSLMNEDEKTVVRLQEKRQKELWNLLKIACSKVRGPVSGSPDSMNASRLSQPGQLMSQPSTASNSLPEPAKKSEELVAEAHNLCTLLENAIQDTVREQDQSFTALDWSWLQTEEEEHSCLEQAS
The note with it: at 1 µM.

Test [17] concerns the target T7, Inhibitor of nuclear factor kappa-B kinase subunit beta (Homo sapiens). The note with it: at 10 µM.
In test [18] the target is Insulin receptor (Homo sapiens) (UniProt P06213). The note with it: at 1 µM.
Chain of Insulin receptor (Homo sapiens) (P06213 28-758 limits assumed): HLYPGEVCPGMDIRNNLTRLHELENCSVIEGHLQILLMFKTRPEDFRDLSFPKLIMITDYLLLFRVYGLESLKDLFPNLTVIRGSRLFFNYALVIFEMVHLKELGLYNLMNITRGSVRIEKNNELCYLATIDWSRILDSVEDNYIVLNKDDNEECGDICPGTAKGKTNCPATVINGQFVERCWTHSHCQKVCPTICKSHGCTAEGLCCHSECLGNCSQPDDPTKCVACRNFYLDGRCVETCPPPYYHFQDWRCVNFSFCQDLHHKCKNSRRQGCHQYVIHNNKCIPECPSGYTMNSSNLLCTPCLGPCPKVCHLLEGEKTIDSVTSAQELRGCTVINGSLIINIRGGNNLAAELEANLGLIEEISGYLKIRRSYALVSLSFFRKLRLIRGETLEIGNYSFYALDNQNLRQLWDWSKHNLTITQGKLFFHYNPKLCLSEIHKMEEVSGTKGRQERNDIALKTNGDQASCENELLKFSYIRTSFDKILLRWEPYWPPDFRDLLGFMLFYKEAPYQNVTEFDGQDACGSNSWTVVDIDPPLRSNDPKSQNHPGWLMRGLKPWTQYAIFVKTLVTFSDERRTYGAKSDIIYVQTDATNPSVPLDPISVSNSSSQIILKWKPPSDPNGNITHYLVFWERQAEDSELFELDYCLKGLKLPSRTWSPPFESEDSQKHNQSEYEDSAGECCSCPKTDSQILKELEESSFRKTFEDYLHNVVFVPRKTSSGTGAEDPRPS
Chain of Insulin receptor (Homo sapiens) (P06213 763-1382 limits assumed): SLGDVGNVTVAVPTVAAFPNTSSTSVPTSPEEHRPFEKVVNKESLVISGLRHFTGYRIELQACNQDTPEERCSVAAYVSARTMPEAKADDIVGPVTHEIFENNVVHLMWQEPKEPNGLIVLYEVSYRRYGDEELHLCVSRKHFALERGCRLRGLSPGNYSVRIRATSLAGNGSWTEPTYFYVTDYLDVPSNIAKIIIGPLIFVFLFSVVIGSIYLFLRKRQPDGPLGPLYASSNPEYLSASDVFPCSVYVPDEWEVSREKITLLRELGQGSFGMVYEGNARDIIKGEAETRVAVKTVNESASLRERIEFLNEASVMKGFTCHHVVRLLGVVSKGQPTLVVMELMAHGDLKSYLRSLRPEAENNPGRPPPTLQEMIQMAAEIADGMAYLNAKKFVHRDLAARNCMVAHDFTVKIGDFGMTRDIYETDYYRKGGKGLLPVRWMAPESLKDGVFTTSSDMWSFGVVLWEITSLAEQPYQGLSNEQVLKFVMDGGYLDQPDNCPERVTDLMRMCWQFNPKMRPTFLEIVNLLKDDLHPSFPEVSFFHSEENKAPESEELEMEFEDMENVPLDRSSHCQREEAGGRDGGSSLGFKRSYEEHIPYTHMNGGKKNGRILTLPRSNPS

The text below walks through data of ChEMBL document CHEMBL2218924, “A broad activity screen in support of a chemogenomic map for kinase signalling research and drug discovery” (Biochem J, 2013).

As for `CCN(CC)C(=O)c1ccc(Nc2nc(OCC3CCCCC3)c3nc[nH]c3n2)cc1`, the residual activity in test [1] worked out at 13%; in test [2] it was 47%; in [3] it was 7%; in test [4] it was 52%; in test [5], 10%; in test [6], 51%. The residual activity was found to be 6% in test [7]; 70% in [8]; 16% in test [9]; 15% in test [10]; 2% in test [11]; 82% in test [12]. The residual activity in test [13] was determined as 50%; in test [14] it was 70%; in [15] it was 16%; in test [16] it was 94%; in test [17], 69%; in test [18], 95%.
